Test results: paper PMC7862700, “An all-to-all approach to the identification of sequence-specific readers for epigenetic DNA modifications on cytosine”

Tests used:
Experiment in all cases: DAPPL (digital affinity profiling via proximity ligation, sequencing); 10 mM Tris-HCl pH 7.5, 50 mM NaCl, 1 mM DTT, 4% glycerol, room temperature, 30 min; GST-TFs on glutathione beads, 16-mer random dsDNA library, 0.1% formaldehyde crosslink after washing; high values mean tight binding
Conditions in all cases: protein: recombinant; tags: N-terminal GST; dsDNA, one strand shown
FEV = molecular target: T1, FEV (Homo sapiens, UniProt Q99581 1-238)
T1 sequence: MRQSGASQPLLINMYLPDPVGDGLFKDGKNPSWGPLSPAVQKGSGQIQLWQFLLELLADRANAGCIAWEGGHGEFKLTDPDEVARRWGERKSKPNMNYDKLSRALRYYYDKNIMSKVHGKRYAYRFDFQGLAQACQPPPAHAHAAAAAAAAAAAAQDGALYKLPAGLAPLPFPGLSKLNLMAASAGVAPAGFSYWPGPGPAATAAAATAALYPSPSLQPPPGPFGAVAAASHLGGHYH
Summary of the method: (§1)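 Binding signal is given per hexamer as its read frequency for a factor divided by its frequency in the tag-only sample. GST-fused human transcription factors were expressed in yeast, captured on glutathione beads, barcoded with DNA and pooled with that sample, then incubated with 200 nmole of a 16-mer random double-stranded DNA library in Tris/NaCl/DTT/glycerol buffer for 30 min at room temperature. The pools were then washed, crosslinked, proximity-ligated, amplified by PCR and sequenced on an Illumina NextSeq500.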

ETV5 = ETV5 (Homo sapiens, UniProt P41161 1-510)
Summary of the method: as §1

SPIC = molecular target: T2, SPIC (Homo sapiens, UniProt Q8N5J4 1-248)
T2 sequence: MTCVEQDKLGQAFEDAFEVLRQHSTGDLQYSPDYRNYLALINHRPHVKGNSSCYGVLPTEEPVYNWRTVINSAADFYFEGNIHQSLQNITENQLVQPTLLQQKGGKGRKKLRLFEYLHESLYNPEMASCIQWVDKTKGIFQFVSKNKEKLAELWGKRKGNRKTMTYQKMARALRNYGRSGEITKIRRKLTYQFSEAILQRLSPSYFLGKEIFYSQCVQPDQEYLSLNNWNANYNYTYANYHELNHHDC
Summary of the method: as §1

ELF4 = ELF4 (Homo sapiens, UniProt Q99607 1-663)
Summary of the method: as §1

ELK4 = molecular target: T3, ELK4 (Homo sapiens, UniProt P28324-2 1-405)
T3 sequence: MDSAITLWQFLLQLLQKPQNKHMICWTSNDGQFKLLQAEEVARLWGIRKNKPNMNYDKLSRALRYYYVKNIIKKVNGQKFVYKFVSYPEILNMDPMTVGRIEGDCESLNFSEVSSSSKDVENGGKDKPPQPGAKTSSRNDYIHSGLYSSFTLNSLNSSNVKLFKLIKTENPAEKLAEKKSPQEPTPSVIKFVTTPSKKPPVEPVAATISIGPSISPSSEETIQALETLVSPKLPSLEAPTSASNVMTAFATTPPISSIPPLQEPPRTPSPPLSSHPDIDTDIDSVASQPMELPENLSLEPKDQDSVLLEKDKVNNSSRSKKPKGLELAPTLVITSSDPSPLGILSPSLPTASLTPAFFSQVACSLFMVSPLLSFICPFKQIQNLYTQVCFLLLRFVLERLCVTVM
Summary of the method: as §1

ETV2 = molecular target: T4, ETV2 (Homo sapiens, UniProt O00321 1-342)
T4 sequence: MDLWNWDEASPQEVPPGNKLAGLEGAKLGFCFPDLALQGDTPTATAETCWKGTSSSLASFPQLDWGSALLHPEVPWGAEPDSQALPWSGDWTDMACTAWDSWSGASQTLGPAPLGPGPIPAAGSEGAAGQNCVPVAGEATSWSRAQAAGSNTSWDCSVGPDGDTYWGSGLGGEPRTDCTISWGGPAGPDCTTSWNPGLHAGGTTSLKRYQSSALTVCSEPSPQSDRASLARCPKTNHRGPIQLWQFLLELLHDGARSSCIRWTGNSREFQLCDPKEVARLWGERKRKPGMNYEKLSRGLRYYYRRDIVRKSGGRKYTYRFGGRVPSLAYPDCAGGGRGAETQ
Summary of the method: as §1

ELF3 = molecular target: T5, ELF3 (Homo sapiens, UniProt P78545 1-371)
T5 sequence: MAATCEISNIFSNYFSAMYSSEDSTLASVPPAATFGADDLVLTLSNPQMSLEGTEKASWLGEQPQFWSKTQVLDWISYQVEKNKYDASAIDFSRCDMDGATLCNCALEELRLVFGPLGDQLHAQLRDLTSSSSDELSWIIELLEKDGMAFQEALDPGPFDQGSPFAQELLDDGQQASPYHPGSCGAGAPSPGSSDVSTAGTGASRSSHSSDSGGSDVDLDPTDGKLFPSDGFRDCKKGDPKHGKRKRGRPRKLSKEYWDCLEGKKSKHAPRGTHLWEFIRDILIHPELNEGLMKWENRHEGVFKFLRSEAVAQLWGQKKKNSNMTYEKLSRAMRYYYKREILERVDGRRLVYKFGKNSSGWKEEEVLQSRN
Summary of the method: as §1

ETV1 = ETV1 (Homo sapiens, UniProt P50549 1-477)
Summary of the method: as §1

ERF = molecular target: T6, ERF (Homo sapiens, UniProt P50548 1-548)
T6 sequence: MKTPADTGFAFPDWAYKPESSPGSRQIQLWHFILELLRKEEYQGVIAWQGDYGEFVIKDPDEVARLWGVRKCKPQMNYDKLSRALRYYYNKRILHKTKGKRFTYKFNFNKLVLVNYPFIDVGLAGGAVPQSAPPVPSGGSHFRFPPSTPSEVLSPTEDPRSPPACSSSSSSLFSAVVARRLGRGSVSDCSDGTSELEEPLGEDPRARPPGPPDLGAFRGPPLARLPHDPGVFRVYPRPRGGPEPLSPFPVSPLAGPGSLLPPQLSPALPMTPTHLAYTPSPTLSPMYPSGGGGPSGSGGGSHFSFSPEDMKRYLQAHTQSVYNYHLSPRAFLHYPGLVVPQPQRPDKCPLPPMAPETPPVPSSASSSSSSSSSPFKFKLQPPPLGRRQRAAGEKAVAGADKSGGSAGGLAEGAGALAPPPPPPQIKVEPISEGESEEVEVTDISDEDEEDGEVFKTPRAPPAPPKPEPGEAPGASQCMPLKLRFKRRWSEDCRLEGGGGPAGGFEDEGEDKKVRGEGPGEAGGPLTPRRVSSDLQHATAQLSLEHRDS
Summary of the method: as §1

ETV3L = molecular target: T7, ETV3L (Homo sapiens, UniProt Q6ZN32 1-361)
T7 sequence: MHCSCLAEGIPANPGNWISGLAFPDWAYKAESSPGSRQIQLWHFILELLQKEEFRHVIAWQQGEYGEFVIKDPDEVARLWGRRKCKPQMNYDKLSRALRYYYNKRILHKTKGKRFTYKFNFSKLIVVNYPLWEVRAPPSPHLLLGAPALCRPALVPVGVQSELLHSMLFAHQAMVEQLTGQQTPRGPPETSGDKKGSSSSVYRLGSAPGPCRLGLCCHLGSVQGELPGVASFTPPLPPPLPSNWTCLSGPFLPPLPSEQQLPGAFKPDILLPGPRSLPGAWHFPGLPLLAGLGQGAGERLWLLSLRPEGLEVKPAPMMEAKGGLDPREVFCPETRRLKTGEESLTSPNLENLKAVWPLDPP
Summary of the method: as §1

ETS2 = molecular target: T8, ETS2 (Homo sapiens, UniProt P15036 1-469)
T8 sequence: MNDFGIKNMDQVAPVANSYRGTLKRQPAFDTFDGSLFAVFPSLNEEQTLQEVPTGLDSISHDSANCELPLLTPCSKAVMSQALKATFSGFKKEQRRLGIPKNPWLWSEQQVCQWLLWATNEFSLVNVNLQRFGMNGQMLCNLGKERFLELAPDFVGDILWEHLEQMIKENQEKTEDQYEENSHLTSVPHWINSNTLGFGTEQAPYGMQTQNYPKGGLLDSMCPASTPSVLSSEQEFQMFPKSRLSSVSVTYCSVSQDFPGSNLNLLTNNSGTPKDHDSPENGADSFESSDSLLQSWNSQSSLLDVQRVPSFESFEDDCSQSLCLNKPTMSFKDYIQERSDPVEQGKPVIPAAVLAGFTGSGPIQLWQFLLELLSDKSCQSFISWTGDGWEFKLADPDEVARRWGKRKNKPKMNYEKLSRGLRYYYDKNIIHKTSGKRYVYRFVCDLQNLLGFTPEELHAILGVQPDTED
Summary of the method: as §1

SPDEF = molecular target: T9, SPDEF (Homo sapiens, UniProt O95238 1-335)
T9 sequence: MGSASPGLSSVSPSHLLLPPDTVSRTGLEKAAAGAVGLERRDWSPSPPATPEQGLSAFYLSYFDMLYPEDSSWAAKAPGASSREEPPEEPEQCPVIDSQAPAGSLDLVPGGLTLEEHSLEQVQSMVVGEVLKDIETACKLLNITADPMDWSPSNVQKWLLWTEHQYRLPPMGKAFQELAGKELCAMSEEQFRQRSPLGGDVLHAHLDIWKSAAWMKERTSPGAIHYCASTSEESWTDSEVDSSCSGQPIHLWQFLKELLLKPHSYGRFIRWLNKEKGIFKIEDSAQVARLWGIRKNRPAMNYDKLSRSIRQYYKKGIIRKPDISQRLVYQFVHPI
Summary of the method: as §1

ETV7 = molecular target: T10, ETV7 (Homo sapiens, UniProt Q9Y603 1-341)
T10 sequence: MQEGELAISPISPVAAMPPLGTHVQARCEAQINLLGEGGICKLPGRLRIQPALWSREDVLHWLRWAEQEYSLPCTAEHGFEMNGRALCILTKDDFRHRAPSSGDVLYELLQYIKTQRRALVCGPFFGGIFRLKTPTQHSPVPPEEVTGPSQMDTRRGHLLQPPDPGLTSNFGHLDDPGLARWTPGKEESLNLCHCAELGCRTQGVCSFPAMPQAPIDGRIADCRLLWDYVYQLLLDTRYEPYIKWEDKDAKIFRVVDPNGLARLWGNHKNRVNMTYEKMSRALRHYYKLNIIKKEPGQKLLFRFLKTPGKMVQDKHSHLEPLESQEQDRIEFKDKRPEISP
Summary of the method: as §1

ELF5 = molecular target: T11, ELF5 (Homo sapiens, UniProt Q9UKW6-2 1-255)
T11 sequence: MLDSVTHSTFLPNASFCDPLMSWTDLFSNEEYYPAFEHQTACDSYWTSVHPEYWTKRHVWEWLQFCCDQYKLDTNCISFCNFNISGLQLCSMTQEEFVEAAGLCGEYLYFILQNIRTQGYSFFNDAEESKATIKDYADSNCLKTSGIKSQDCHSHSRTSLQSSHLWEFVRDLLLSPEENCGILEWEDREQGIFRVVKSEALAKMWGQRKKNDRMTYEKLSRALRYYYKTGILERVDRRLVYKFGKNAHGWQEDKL
Summary of the method: as §1

ETV3 = molecular target: T12, ETV3 (Homo sapiens, UniProt P41162-2 1-143)
T12 sequence: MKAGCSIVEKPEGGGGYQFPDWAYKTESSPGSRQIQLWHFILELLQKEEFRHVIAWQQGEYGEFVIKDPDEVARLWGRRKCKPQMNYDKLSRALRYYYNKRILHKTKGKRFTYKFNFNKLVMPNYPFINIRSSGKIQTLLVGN
Summary of the method: as §1

ETV6 = ETV6 (Homo sapiens, UniProt P41212 1-452)
Summary of the method: as §1

Chain of ETV5 (P41161 whole entry): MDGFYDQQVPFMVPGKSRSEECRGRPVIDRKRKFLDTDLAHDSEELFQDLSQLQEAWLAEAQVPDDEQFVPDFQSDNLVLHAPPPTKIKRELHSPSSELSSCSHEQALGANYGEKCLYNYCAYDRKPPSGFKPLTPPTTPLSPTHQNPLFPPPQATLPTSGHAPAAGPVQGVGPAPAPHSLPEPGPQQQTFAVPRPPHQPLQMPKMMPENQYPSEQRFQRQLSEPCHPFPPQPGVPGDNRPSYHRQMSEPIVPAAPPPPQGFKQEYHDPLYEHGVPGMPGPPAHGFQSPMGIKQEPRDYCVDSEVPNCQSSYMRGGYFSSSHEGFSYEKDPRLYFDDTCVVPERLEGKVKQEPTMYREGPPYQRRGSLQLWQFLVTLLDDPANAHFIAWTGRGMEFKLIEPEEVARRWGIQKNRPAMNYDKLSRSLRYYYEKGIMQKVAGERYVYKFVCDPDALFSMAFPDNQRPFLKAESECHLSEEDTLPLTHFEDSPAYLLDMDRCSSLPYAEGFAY
Chain of ELF4 (Q99607 whole entry): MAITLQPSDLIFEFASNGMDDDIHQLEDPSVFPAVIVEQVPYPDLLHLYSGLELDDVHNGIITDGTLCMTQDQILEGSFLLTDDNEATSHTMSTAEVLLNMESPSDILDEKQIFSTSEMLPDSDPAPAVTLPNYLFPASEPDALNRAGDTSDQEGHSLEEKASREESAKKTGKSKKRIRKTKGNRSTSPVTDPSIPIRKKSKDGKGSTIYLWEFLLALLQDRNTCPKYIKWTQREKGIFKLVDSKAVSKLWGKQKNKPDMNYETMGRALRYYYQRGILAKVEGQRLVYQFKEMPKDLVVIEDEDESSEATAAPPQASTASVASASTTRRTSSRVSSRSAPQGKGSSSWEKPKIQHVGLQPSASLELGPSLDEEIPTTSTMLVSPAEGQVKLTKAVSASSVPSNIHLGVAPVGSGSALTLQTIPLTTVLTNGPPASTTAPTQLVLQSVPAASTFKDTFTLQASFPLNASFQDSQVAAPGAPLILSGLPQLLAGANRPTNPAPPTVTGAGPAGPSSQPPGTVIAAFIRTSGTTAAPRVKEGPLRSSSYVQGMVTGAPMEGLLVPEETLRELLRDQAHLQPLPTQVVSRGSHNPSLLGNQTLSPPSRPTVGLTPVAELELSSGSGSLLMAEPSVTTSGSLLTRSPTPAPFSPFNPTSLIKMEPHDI
Chain of ETV1 (P50549 whole entry): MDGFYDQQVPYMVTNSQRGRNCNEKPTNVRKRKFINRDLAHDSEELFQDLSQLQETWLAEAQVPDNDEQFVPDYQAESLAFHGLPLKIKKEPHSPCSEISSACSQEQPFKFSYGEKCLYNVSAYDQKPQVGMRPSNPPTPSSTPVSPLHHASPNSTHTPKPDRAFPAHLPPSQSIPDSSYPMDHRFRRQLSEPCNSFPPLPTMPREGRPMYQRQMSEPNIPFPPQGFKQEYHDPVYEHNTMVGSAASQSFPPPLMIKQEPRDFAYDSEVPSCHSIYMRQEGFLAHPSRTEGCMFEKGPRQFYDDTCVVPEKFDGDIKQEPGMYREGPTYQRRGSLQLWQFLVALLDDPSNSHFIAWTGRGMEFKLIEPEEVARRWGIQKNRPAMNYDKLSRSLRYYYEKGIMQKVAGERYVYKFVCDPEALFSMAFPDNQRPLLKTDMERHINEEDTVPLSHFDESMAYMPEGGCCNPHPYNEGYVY
Chain of ETV6 (P41212 whole entry): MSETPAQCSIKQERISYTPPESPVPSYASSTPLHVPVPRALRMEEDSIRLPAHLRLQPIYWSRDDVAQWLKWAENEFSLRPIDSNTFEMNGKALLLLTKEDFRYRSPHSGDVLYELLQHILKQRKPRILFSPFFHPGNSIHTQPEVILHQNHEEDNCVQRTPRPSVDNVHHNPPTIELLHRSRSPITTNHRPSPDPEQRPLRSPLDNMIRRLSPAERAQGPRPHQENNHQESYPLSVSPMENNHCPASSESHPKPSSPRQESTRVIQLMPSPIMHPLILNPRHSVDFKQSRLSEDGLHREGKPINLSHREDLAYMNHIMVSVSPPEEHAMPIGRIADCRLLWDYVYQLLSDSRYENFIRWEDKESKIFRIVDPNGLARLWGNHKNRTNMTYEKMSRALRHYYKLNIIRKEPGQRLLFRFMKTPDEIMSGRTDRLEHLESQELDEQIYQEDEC

Row | Sequence | binding signal (FEV) | binding signal (ETV5) | binding signal (SPIC) | binding signal (ELF4) | binding signal (ELK4) | binding signal (ETV2) | binding signal (ELF3) | binding signal (ETV1) | binding signal (ERF) | binding signal (ETV3L) | binding signal (ETS2) | binding signal (SPDEF) | binding signal (ETV7) | binding signal (ELF5) | binding signal (ETV3) | binding signal (ETV6)
1 | CATAAC | 1.08 fold enrichment (6-mer frequency, TF over GST control) | 1.16 fold enrichment (6-mer frequency, TF over GST control) | 1.2 fold enrichment (6-mer frequency, TF over GST control) | 1.1 fold enrichment (6-mer frequency, TF over GST control) | 1.25 fold enrichment (6-mer frequency, TF over GST control) | 1.11 fold enrichment (6-mer frequency, TF over GST control) | 1.13 fold enrichment (6-mer frequency, TF over GST control) | 1.1 fold enrichment (6-mer frequency, TF over GST control) | 1.12 fold enrichment (6-mer frequency, TF over GST control) | 1.18 fold enrichment (6-mer frequency, TF over GST control) | 1.19 fold enrichment (6-mer frequency, TF over GST control) | 1.15 fold enrichment (6-mer frequency, TF over GST control) | 1.18 fold enrichment (6-mer frequency, TF over GST control) | 1.15 fold enrichment (6-mer frequency, TF over GST control) | 1.17 fold enrichment (6-mer frequency, TF over GST control) | 1.23 fold enrichment (6-mer frequency, TF over GST control)
2 | CCTCAC | 1.27 fold enrichment (6-mer frequency, TF over GST control) | 1.25 fold enrichment (6-mer frequency, TF over GST control) | 1.11 fold enrichment (6-mer frequency, TF over GST control) | 1.31 fold enrichment (6-mer frequency, TF over GST control) | 1.16 fold enrichment (6-mer frequency, TF over GST control) | 1.24 fold enrichment (6-mer frequency, TF over GST control) | 1.2 fold enrichment (6-mer frequency, TF over GST control) | 1.27 fold enrichment (6-mer frequency, TF over GST control) | 1.09 fold enrichment (6-mer frequency, TF over GST control) | 1.19 fold enrichment (6-mer frequency, TF over GST control) | 1.19 fold enrichment (6-mer frequency, TF over GST control) | 1.24 fold enrichment (6-mer frequency, TF over GST control) | 1.15 fold enrichment (6-mer frequency, TF over GST control) | 1.22 fold enrichment (6-mer frequency, TF over GST control) | 1.12 fold enrichment (6-mer frequency, TF over GST control) | 1.07 fold enrichment (6-mer frequency, TF over GST control)
3 | CACCAC | 1.19 fold enrichment (6-mer frequency, TF over GST control) | 1.1 fold enrichment (6-mer frequency, TF over GST control) | 1.3 fold enrichment (6-mer frequency, TF over GST control) | 1.13 fold enrichment (6-mer frequency, TF over GST control) | 1.22 fold enrichment (6-mer frequency, TF over GST control) | 1.14 fold enrichment (6-mer frequency, TF over GST control) | 1.24 fold enrichment (6-mer frequency, TF over GST control) | 1.16 fold enrichment (6-mer frequency, TF over GST control) | 1.14 fold enrichment (6-mer frequency, TF over GST control) | 1.19 fold enrichment (6-mer frequency, TF over GST control) | 1.15 fold enrichment (6-mer frequency, TF over GST control) | 1.16 fold enrichment (6-mer frequency, TF over GST control) | 1.04 fold enrichment (6-mer frequency, TF over GST control) | 1.11 fold enrichment (6-mer frequency, TF over GST control) | 1.11 fold enrichment (6-mer frequency, TF over GST control) | 1.14 fold enrichment (6-mer frequency, TF over GST control)
